Assay [1] is described as follows: ATG_GLI_CIS: Attagene CIS-FACTORIAL HepG2 Assay for human Zinc Finger Protein GLI1 (AID 2282945). The conditions noted are these: HepG2, Attagene cis-factorial reporter mRNA, GLI element; actives raise or lower the signal. The procedure, abridged:
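HepG2 cells transiently transfected with cis-promoter multiplexed reporter units report endogenous transcription factor activity. After 24 h chemical exposure, reporter mRNA was quantified by RT-PCR, 6-FAM labelling, HpaI digestion and capillary electrophoresis, with bidirectional fitting against DMSO.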

Assay [2] is described as follows: ATG_GRE_CIS: Attagene CIS-FACTORIAL HepG2 Assay for human Glucocorticoid Response Elements (GRE) (AID 2282947). Particulars: HepG2 GRE cis-reporter, Attagene multiplex mRNA; actives raise or lower the signal. The procedure, abridged:
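HepG2, transient cis-reporter transfection, 24 h. Reporter mRNA: RT-PCR then CE, fluorescence. Fit both directions vs DMSO.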

The nature of assay [3]: ATG_ISRE_CIS: Attagene CIS-FACTORIAL HepG2 Assay for human Interferon Regulatory Factor 1 (IRF1) binding to an Interferon-Stimulated Response Element (ISRE) (AID 2282948). The conditions noted are these: HepG2 ISRE cis-reporter (Attagene), mRNA transcription readout; actives raise or lower the signal. The procedure, abridged:
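Multiplexed mRNA reporter readout in human liver HepG2 cells: cis-element-driven reporters transfected, compound added for 24 h, transcripts amplified, fluorescently labelled and sized by capillary electrophoresis; curve fitting bidirectional against DMSO.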

Assay [4] in a line: ATG_M_32_CIS: Attagene CIS-FACTORIAL HepG2 Assay for M32 Transcription Factor (Internal Marker) (AID 2282949).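 Further: background control marker of the multiplexed CIS panel rather than a real target.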 Particulars: HepG2 Attagene cis-factorial M32 reporter, mRNA; actives raise or lower the signal. A digest of the protocol: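 Transient MRTU transfection of HepG2; 24 h compound treatment; TriZol RNA, oligo(dT) RT, reporter PCR, 6-FAM primer extension, HpaI cut, CE. Gain/loss of signal vs DMSO.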

The nature of assay [5]: ATG_M_06_CIS: Attagene CIS-FACTORIAL HepG2 Assay for M06 Transcription Factor (Internal Marker) (AID 2282950). The conditions noted are these: HepG2 Attagene CIS-FACTORIAL M06 internal marker reporter; actives raise or lower the signal. The procedure, abridged: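 Steps: transfect HepG2 with multiplexed cis-element reporter constructs; dose chemical 24 h; extract RNA with DNase treatment; reverse-transcribe, PCR-amplify, 6-FAM label, HpaI digest; separate fragments by capillary electrophoresis. Activity fitted both directions versus DMSO.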

Assay [6] deals with Hypoxia-inducible factor 1-alpha (Homo sapiens) (UniProt Q16665). The assay is described as follows: ATG_HIF1a_CIS: Attagene CIS-FACTORIAL HepG2 Assay for human Hypoxia Inducible Factor 1 (HIF1A) (AID 2282951). The conditions noted are these: HepG2 Attagene cis-factorial HIF1a reporter transcription; actives raise or lower the signal. The procedure, abridged:
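Measures endogenous transcription-factor activity through cis-regulated reporter mRNA in HepG2. Cells dosed 24 h; transcripts quantified by RT-PCR with 6-FAM-labelled products separated by capillary electrophoresis; DMSO serves as negative control.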

The target of assay [7] is Hepatocyte nuclear factor 6 (Homo sapiens) (UniProt Q9UBC0). The assay is described as follows: ATG_HNF6_CIS: Attagene CIS-FACTORIAL HepG2 Assay for human Hepatocyte Nuclear Factor 6 (HNF6) (AID 2282952). Particulars: HepG2 Attagene cis-factorial HNF6 reporter transcription; actives raise or lower the signal. A digest of the protocol: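 Using cis-element reporters in HepG2 liver cells, the assay tracks endogenous factor-driven transcription 24 h post-dosing. Signal comes from 6-FAM-labelled, HpaI-digested RT-PCR fragments, with gain or loss scored against DMSO.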

The target in assay [8] is Heat shock factor protein 1 (Homo sapiens) (UniProt Q00613). The assay is described as follows: ATG_HSE_CIS: Attagene CIS-FACTORIAL HepG2 Assay for human Heat Shock Transcription Factor 1 (HSE) (AID 2282953). The conditions noted are these: HepG2 HSE cis-reporter, Attagene RNA transcription; actives raise or lower the signal. A digest of the protocol:
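Cells were transfected with cis-element-driven reporter constructs, dosed for 24 h, then total RNA was reverse-transcribed and reporter cDNA amplified, FAM-labelled and digested with HpaI. Fragments were resolved by capillary electrophoresis; gain or loss was fitted against DMSO.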

The nature of assay [9]: ATG_MRE_CIS: Attagene CIS-FACTORIAL HepG2 Assay for human Metal Responsive Element (MRE) (AID 2282954). The conditions noted are these: HepG2 MRE cis-reporter transcription, Attagene multiplex; actives raise or lower the signal. The procedure, abridged: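 Readout: capillary electrophoresis of 6-FAM-labelled, HpaI-digested RT-PCR reporter products. System: HepG2 cells carrying transient multiplexed cis reporters, dosed 24 h. Analysis: bidirectional fit, DMSO baseline.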

Assay [10] in a line: ATG_PBREM_CIS: Attagene CIS-FACTORIAL HepG2 Assay for human Phenobarbital-responsive Enhancer Module (PBREM) (AID 2282955). The conditions noted are these: HepG2 PBREM cis-reporter, Attagene multiplexed transcription; actives raise or lower the signal. A digest of the protocol:
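Fluorescence of labelled reporter cDNA fragments, resolved by capillary electrophoresis, gives mRNA induction in transfected HepG2 cells treated for 24 h; DMSO serves as negative control and baseline.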

Assay [11] has as its target Paired box protein Pax-6 (Homo sapiens) (UniProt P26367). Nature of the assay: ATG_Pax6_CIS: Attagene CIS-FACTORIAL HepG2 Assay for human Paired Box 6 (PAX6) (AID 2282956). The conditions noted are these: HepG2 CIS-FACTORIAL PAX6 reporter transcription, RNA readout; actives raise or lower the signal. The procedure, abridged: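 Fluorescent RT-PCR products separated by capillary electrophoresis report PAX6-linked promoter mRNA in HepG2 cells 24 h post-dose. Curves fitted bidirectionally, DMSO as negative control.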

Assay [12] is described as follows: ATG_PXRE_CIS: Attagene CIS-FACTORIAL HepG2 Assay for human Pregnane X Receptor Element (PXRE) (AID 2282957). The conditions noted are these: HepG2 Attagene CIS-FACTORIAL PXRE reporter, mRNA; actives raise or lower the signal. The procedure, abridged:
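Using HepG2 transfected with multiple reporter transcription units, endogenous factor-driven transcription was scored as reporter mRNA after 24 h exposure.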

Assay [13] in a line: ATG_PPRE_CIS: Attagene CIS-FACTORIAL HepG2 Assay for human Peroxisome Proliferator-activated Response Element (PPRE) (AID 2282958). Particulars: HepG2 PPRE cis-element reporter, Attagene transcription factor profiling; actives raise or lower the signal. A digest of the protocol: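 Cells are first transfected transiently with the multiplexed reporter library, then dosed for 24 h. Total RNA is reverse-transcribed, amplified, fluorescently end-labeled and HpaI-cut before capillary electrophoresis; activity is fitted bidirectionally against DMSO controls.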

Assay [14] can be described thus: ATG_RORE_CIS: Attagene CIS-FACTORIAL HepG2 Assay for human RAR-related Orphan Receptor Element (RORE) (AID 2282959). Particulars: HepG2 Attagene cis-factorial RORE reporter, mRNA; actives raise or lower the signal. The procedure, abridged: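 Cells were HepG2 carrying transfected cis-regulated reporter constructs, dosed for 24 hours. Total RNA was reverse-transcribed and reporter cDNA amplified, fluorescently labeled and sized by capillary electrophoresis. Activity was fitted bidirectionally relative to DMSO.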

A short description of assay [15]: ATG_Sox_CIS: Attagene CIS-FACTORIAL HepG2 Assay for human SRY-box transcription factor (SOX) (AID 2282960). Particulars: HepG2 Attagene cis-factorial SOX reporter, mRNA; actives raise or lower the signal. A digest of the protocol: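 Transient MRTU transfection of HepG2; 24 h compound incubation; TriZol RNA, oligo(dT) RT, PCR, 6-FAM primer extension, HpaI cut, CE. Bidirectional fit, DMSO = baseline.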

Assay [16] addresses Transcription factor Sp1 (Homo sapiens) (UniProt P08047). Nature of the assay: ATG_Sp1_CIS: Attagene CIS-FACTORIAL HepG2 Assay for human Specificity Protein 1 (Sp1) (AID 2282961). Particulars: HepG2 Sp1 cis-reporter transcription, actives raise or lower the signal. The procedure, abridged:
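Endogenous Sp1 activity was gauged in human liver HepG2 cells bearing transfected reporter units under a cis-regulating promoter. After 24 h dosing, reporter mRNA was quantified by RT-PCR with capillary electrophoresis, and activity fitted bidirectionally versus DMSO.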

Assay [17] in a line: ATG_SREBP_CIS: Attagene CIS-FACTORIAL HepG2 Assay for human Sterol Regulatory Element Binding (SREBP) (AID 2282962). The conditions noted are these: HepG2 Attagene cis-factorial SREBP reporter, mRNA; actives raise or lower the signal. The procedure, abridged: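 Endogenous factor activity is measured in HepG2 through multiplexed reporter units under cis-element control. Following a 24 h incubation, reporter transcripts are reverse-transcribed, PCR-amplified and sized by capillary electrophoresis; activity is fitted in both directions relative to DMSO.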

Assay [18] addresses Signal transducer and activator of transcription 3 (Homo sapiens) (UniProt P40763). The assay is described as follows: ATG_STAT3_CIS: Attagene CIS-FACTORIAL HepG2 Assay for human Signal Transducer and Activator of Transcription 3 (STAT3) (AID 2282963). Particulars: HepG2, Attagene cis-factorial STAT3 reporter transcription; actives raise or lower the signal. The procedure, abridged: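 Uses human liver HepG2 transiently carrying cis-regulated reporter transcription units. Following 24 h dosing, reporter mRNA induction was detected by RT-PCR and capillary electrophoresis, analysed bidirectionally versus DMSO.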

A short description of assay [19]: ATG_TA_CIS: Attagene CIS-FACTORIAL HepG2 Assay for human TA Basal Promoter (AID 2282964). The conditions noted are these: HepG2 Attagene CIS-factorial TA basal promoter reporter; actives raise or lower the signal. A digest of the protocol:
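Steps: transfect HepG2 with MRTUs; dose 24 h; isolate RNA, DNase-treat, reverse-transcribe; PCR and FAM-label reporter cDNA; digest with HpaI 2h at 37 C; run capillary electrophoresis. Activity fitted both directions against DMSO.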

Active and inactive are the calls of the source. How the source made its calls: active means hit-call score of the fitted dose curve at least 0.9, where 1 is the maximum; inactive means score below 0.9.

Sequence of Hypoxia-inducible factor 1-alpha (Homo sapiens) (Q16665 whole entry, looked up): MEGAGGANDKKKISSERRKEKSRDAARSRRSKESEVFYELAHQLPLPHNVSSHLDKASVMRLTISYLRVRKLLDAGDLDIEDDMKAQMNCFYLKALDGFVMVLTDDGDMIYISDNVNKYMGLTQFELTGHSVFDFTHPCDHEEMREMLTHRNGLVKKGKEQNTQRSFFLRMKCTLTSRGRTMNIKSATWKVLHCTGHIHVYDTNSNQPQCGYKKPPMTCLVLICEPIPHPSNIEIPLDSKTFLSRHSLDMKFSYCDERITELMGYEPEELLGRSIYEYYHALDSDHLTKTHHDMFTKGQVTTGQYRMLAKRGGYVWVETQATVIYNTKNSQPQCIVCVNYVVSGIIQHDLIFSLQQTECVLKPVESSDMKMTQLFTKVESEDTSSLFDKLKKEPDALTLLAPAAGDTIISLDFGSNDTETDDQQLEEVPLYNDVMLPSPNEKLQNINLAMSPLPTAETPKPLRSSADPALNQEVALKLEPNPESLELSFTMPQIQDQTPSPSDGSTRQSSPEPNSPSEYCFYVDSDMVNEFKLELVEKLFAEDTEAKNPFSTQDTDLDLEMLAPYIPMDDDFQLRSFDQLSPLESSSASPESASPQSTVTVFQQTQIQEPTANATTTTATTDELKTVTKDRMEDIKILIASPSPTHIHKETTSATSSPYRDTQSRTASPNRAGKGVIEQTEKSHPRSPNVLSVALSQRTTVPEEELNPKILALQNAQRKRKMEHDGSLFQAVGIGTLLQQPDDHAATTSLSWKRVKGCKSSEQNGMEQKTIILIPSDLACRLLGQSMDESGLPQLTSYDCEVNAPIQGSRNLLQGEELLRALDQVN
Sequence of Transcription factor Sp1 (Homo sapiens) (P08047 whole entry, looked up): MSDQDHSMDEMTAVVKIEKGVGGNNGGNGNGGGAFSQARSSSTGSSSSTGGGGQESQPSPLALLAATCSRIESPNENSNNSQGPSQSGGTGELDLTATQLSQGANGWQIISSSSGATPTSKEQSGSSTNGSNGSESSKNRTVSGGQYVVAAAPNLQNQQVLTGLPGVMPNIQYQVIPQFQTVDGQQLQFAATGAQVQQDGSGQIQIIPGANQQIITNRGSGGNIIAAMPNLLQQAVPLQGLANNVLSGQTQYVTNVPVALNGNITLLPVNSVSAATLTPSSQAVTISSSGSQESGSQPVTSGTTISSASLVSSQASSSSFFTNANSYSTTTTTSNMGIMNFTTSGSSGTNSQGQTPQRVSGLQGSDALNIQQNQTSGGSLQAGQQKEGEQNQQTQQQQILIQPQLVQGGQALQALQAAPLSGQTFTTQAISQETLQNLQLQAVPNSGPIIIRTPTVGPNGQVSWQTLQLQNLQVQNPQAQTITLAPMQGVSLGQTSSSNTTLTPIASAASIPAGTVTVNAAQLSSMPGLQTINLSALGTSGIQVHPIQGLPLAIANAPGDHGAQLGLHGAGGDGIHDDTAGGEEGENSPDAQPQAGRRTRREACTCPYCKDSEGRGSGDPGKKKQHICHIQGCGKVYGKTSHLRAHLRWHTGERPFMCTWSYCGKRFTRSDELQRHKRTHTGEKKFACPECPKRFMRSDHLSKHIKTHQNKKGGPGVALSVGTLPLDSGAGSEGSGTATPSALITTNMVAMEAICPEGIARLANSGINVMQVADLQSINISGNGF
Sequence of Signal transducer and activator of transcription 3 (Homo sapiens) (P40763 whole entry, looked up): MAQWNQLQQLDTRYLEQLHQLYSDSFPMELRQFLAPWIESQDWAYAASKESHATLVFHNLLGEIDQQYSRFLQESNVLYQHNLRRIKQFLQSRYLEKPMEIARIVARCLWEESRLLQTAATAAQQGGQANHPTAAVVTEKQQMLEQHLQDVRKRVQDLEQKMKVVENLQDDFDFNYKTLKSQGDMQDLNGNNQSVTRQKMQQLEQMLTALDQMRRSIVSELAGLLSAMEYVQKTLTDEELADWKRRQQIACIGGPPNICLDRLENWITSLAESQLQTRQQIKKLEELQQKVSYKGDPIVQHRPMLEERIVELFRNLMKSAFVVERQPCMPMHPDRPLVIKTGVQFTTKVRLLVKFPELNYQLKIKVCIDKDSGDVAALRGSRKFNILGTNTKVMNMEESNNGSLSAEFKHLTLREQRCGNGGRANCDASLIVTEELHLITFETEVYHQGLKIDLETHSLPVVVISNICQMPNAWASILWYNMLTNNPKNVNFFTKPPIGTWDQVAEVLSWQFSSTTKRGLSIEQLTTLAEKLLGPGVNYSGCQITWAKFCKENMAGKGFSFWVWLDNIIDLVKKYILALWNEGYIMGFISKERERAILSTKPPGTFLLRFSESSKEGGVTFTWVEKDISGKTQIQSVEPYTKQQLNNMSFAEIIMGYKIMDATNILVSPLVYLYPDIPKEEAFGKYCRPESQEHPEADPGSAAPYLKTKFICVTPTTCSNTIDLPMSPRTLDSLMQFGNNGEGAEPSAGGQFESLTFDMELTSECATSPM
Sequence of Heat shock factor protein 1 (Homo sapiens) (Q00613 whole entry, looked up, the tested form may be a part): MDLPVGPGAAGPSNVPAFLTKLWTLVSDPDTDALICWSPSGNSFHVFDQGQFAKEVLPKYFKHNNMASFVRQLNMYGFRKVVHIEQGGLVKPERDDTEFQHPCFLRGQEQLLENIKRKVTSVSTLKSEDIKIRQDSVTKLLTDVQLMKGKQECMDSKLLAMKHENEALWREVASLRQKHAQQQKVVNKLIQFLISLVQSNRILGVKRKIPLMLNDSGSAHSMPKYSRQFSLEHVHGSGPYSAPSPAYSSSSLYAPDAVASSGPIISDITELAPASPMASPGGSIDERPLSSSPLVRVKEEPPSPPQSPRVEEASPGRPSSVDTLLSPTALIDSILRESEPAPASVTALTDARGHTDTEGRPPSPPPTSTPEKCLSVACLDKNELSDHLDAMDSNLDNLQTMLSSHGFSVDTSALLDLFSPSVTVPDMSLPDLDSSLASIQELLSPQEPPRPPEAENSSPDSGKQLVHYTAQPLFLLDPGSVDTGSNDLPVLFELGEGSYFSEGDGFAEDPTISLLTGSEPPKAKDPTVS
Sequence of Hepatocyte nuclear factor 6 (Homo sapiens) (Q9UBC0 whole entry, looked up, the tested form may be a part): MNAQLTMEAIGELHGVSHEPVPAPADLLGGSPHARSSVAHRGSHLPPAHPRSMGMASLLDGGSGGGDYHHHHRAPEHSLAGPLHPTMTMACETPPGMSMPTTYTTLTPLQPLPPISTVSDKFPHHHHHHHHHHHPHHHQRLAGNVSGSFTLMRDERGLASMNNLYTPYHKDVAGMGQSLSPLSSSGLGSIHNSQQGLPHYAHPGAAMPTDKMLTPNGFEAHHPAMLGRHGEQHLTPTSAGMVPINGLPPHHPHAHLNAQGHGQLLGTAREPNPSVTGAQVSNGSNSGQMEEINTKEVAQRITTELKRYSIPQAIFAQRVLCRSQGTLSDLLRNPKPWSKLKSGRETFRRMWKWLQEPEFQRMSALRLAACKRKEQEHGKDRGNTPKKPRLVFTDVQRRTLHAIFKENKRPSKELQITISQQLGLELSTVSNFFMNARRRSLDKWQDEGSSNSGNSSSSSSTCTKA
Sequence of Paired box protein Pax-6 (Homo sapiens) (P26367 whole entry, looked up): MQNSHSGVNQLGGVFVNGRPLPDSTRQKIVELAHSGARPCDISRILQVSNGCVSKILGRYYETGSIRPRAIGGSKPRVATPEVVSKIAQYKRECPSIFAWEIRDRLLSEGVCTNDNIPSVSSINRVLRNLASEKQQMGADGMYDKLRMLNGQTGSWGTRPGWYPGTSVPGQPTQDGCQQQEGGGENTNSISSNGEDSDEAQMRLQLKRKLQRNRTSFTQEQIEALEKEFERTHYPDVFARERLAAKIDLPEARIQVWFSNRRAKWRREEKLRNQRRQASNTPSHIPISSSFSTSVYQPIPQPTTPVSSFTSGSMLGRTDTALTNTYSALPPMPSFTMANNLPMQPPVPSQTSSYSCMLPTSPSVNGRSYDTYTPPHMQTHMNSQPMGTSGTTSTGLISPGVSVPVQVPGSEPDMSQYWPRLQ

As for `FC(F)(F)C(F)(F)CNCC(F)(F)C(F)(F)F`, the call in assay [1], in assay [2], in assay [3], in [4], in assay [5] and in [6] was inactive. The call in assay [7], in assay [8], in assay [9], in assay [10], in assay [11] and in [12] was inactive. For the same compound, the call in [13], in [14], in assay [15], in [16], in [17] and in assay [18] was inactive. Also, the call in assay [19] was inactive.
Consider `O=C(O)C(F)(F)C(F)(F)C(F)(F)C(F)(F)C(F)(F)C(F)(F)C(F)(F)C(F)(F)C(F)(F)C(F)(F)C(F)(F)C(F)(F)F`, for which the outcome in [1], in [2], in assay [3], in assay [4], in [5] and in [6] was inactive. Also, the compound was called inactive in [7], in assay [8], in [9], in assay [10], in assay [11] and in assay [12]. For the same compound, the compound was called inactive in assay [13], in assay [14], in assay [15], in assay [16], in assay [17] and in [18]. The outcome in assay [19] was inactive.
Broadly, the AC50 is the concentration giving half of the maximal activity seen. Consider `CCc1c(Br)c(Br)c(Br)c(Br)c1Br`, for which the call in [1], in [2], in assay [3], in assay [4], in assay [5] and in assay [6] was inactive. The outcome in assay [7], in assay [8], in assay [9], in [11], in assay [13] and in assay [14] was inactive. Besides, the compound was called inactive in [15], in assay [16], in [17], in assay [18] and in assay [19]. Also, the AC50 in assay [10] was 23.7 µM (active).
For the compound `CCCCCCCCC(F)(F)C(F)(F)C(F)(F)C(F)(F)C(F)(F)C(F)(F)F`, the outcome in assay [1], in assay [2], in [3], in [4], in [5] and in [6] was inactive. Further, the result in [7], in assay [8], in [9], in [10], in assay [11] and in [13] was inactive. The compound was called inactive in assay [14], in [15], in [16], in assay [17], in assay [18] and in assay [19].
Turning to `C=C(C)C(=O)OCCC(F)(F)C(F)(F)C(F)(F)C(F)(F)C(F)(C(F)(F)F)C(F)(F)F`, the result in assay [1], in assay [2], in assay [3], in assay [4], in [5] and in [6] was inactive. Besides, the compound was classed as inactive in assay [7], in assay [8], in assay [9], in [10], in assay [11] and in assay [12]. In addition, the result in assay [13], in assay [14], in assay [15], in [16], in [17] and in [18] was inactive. In assay [19], the compound was classed as inactive.
For the compound `CCCCCCCCCCCCCCCC[N+](C)(C)Cc1ccccc1`, the compound was called inactive in assay [1], in assay [2], in [4], in assay [5], in assay [6] and in assay [7]. Besides, the result in assay [9], in assay [10], in [11], in assay [13], in [14] and in assay [15] was inactive. For the same compound, the compound was classed as inactive in assay [17], in assay [18] and in assay [19]. The concentration at half-maximal activity (AC50) in assay [3] was 47.6 µM (active); in assay [8], 24.5 µM (active); in assay [16], 132 µM (active).
